Molecules are shown by their SMILES. “And” between values parts separate entries of the source, which are not always exact repeats. Identical values can stand only once. The source made the active and inactive calls. How the source made its calls: active means hit-call score of the fitted dose curve at least 0.9, where 1 is the maximum; inactive means score below 0.9.

Read-out in the experiment: Collagen III, COL3A1 (gene 1281)
Description: BSK_hDFCGF_CollagenIII: BioMAP Diversity Plus: hDFCGF Assay for Collagen III Biomarker Activity (AID 2283056). As to conditions: primary human foreskin fibroblasts; actives raise or lower the signal. As for the experimental part: BSK_hDFCGF is a cell-based, multiplexed-readout assay that uses foreskin fibroblast, a human skin primary cell, with measurements taken at 24 hours after chemical dosing in a 96-well plate.BSK_hDFCGF_CollagenIII is an assay component measured in the BSK_hDFCGF assay. It measures Collagen antibody related to regulation of gene expression using ELISA technology.Data from the assay component BSK_hDFCGF_CollagenIII was analyzed into 1 assay endpoint. This assay endpoint, BSK_hDFCGF_CollagenIII, was analyzed with bidirectional fitting relative to DMSO as the negative control and baseline of activity. Using a type of binding reporter, gain or loss-of-signal activity can be used to understand changes in the signaling as they relate to the gene COL3A1. Furthermore, this assay endpoint can be referred to as a primary readout, because this assay has produced multiple assay endpoints where this one serves a signaling function. To generalize the intended target to other relatable targets, this assay endpoint is annotated to the cell adhesion molecules intended target family, where the subfamily is collagen.
The levels of cell surface (or secreted, indicated by the prefix "s") biomarker endpoints were measured by ELISA. Overt cytotoxicity to cells in confluent adherent cultures (all systems other than the BT system) was assessed by measuring total protein levels using sulforhodamine B (SRB) staining in parallel cultures at the time of biomarker measurements, indicated as SRB endpoints. For proliferation assays for adherent cell types, individual cell types are cultured at sub-confluence and relative cell numbers quantified by SRB staining at time points optimized for each system (48 h: 3C and CASM3C systems; 72 h: BT and HDF3CGF systems; 96 h: SAg system). SRB was performed by staining cells with 0.1% SRB after fixation with 10% TCA and reading wells at 560 nm.Viability and proliferation of PBMC (T cells) was quantified by Alamar Blue reduction for the SAg and BT systems. For PBMC viability (referred to as PBMC Cytotoxicity within the assay endpoint names), cells were plated (75,000/well in a 96-well plate) and then chemical samples added for 1 h before addition of activators, SEB and TSST-1 (20 ng/mL final concentration each). Cells were incubated for 90 h. Then, Alamar Blue (20 uL/well) (Invitrogen, Cat DAL1100) was added for 6 h, and the plates were read with a fluorescence microplate reader at 546/580 nm (excitation/emission). For PBMC proliferation, cells were plated and activated as above but incubated for only 16 h prior to addition of Alamar Blue. Plates were read after 6 h.
Take `Nc1c(Cl)cc([N+](=O)[O-])cc1Cl`: the result was inactive.
Same read-out and setting: in the case of `Cc1nn(-c2cc(NS(C)(=O)=O)c(Cl)cc2Cl)c(=O)n1C(F)F` it was “inactive”.
For the molecule `O=[N+]([O-])c1cc(C(F)(F)F)c(Cl)c([N+](=O)[O-])c1Nc1ncc(C(F)(F)F)cc1Cl`, the half-maximal activity concentration (AC50) was 1.83 µM (active) and 11.7 µM (active).
For `CN(C)[C@@H]1C(=O)C(C(N)=O)=C(O)[C@@]2(O)C(=O)C3=C(O)c4c(O)cccc4[C@@](C)(O)[C@H]3[C@H](O)[C@@H]12`, the outcome was inactive.
With `CCOP(=S)(Oc1cnc(C(C)(C)C)nc1)OC(C)C` (stereo not given), the concentration at half-maximal activity (AC50) was 31.3 µM (active).
For the molecule `C[Si](Cn1cncn1)(c1ccc(F)cc1)c1ccc(F)cc1`, the outcome was inactive.
For the molecule `CNC(=O)ON=C(SC)C(=O)N(C)C`, the outcome was inactive.
For the molecule `CC1(C(=O)Nc2ccc(O)c(Cl)c2Cl)CCCCC1`, the result was inactive.
As for `COP(=O)(OC)SCn1c(=O)oc2cc(Cl)cnc21`, the AC50 is 14.7 µM (active).
On the same count and under the same terms, the same measure for `CCCCSP(=O)(SCCCC)SCCCC`: 20 µM (active).
Turning to `CN(C)NC(=O)CCC(=O)O`, the result was inactive.
Consider `CCC(=O)Nc1ccc(Cl)c(Cl)c1`, for which the outcome was inactive.
As to `COP(=O)(NC(C)=O)SC` (stereo not given), the outcome was inactive.
Same read-out and setting: the same measure for `CC(Oc1cccc(Cl)c1)C(=O)O` (stereo not given): “inactive”.
As for `CC(C)=CC1C(C(=O)OCN2C(=O)C3=C(CCCC3)C2=O)C1(C)C` (stereo not given), the AC50 is 20 µM (active).
For the molecule `CCOC(=O)CC(SP(=O)(OC)OC)C(=O)OCC` (stereo not given), the result was inactive.
On the same count and under the same terms, the same measure for `S=C1NCCN1`: “inactive”.
Take `CCCOCC(=Nc1ccc(Cl)cc1C(F)(F)F)n1ccnc1`: the AC50 was 29.4 µM (active).
For the molecule `CCOP(=S)(OCC)Oc1ccc([N+](=O)[O-])cc1`, the result was inactive.
Regarding `CCCSP(=O)(OCC)Oc1ccc(Br)cc1Cl` (stereo not given), the half-maximal activity concentration (AC50) is 20 µM (active).
In the case of `CCC(=NOC/C=C/Cl)C1=C(O)CC(C2CCOCC2)CC1=O` (stereo not given), the result was inactive.
As for `CCOP(=S)(OCC)SCCSCC`, the outcome was inactive.
On to `CC[C@H](C)[C@H]1O[C@]2(C=C[C@@H]1C)C[C@@H]1C[C@@H](C/C=C(\C)[C@@H](O[C@H]3C[C@H](OC)[C@@H](O[C@H]4C[C@H](OC)[C@@H](NC)[C@H](C)O4)[C@H](C)O3)[C@@H](C)/C=C/C=C3\CO[C@@H]4[C@H](O)C(C)=C[C@@H](C(=O)O1)[C@]34O)O2`, for which the AC50 was 5.53 µM (active).
Still for that read-out and setting: the same measure for `C#CCC1=C(C)C(OC(=O)C2C(C=C(C)C)C2(C)C)CC1=O` (stereo not given): 29.4 µM (active).
For the molecule `C[N+]1(C)CCCCC1`, the result was inactive.
As to `CC1=NNC(=O)N(/N=C/c2cccnc2)C1`, the outcome was inactive.
`CN(C)C(=O)Nc1cccc(C(F)(F)F)c1`: the result was inactive.
The same measure, in the same setting: in the case of `CCCOc1nn(C(=O)NS(=O)(=O)c2ccccc2C(=O)OC)c(=O)n1C` it was “inactive”; in that of `CCCCOC(=O)c1ccccc1C(=O)O`, “inactive”.
Consider `C#CC(C)(C)NC(=O)c1cc(Cl)cc(Cl)c1`, for which the AC50 was 2.72 µM (active).
On to `CN1COCN(Cc2cnc(Cl)s2)C1=N[N+](=O)[O-]`, for which the result was inactive.
Regarding `CCc1cccc(CC)c1N(COC)C(=O)CCl`, the AC50 was 11.1 µM (active).
The same measure, in the same setting: in the case of `N#CSCSC#N` it was 2.52 µM (active).
Take `CC(C1CC1)C(O)(Cn1cncn1)c1ccc(Cl)cc1` (stereo not given): the result was inactive.
On the same count and under the same terms, in the case of `COc1cc(OC)nc(Sc2cccc(Cl)c2C(=O)O)n1` it was “inactive”; in that of `COP(=O)(OC)C(O)C(Cl)(Cl)Cl` (stereo not given), “inactive”.
`CCc1cccc(C)c1N(C(=O)CCl)C(C)COC` (stereo not given): the result was inactive.
For the molecule `Cc1ccn2nc(S(=O)(=O)Nc3c(F)cccc3F)nc2n1`, the result was inactive.
On to `Nc1nc(N)nc(NC2CC2)n1`, for which the result was inactive.
Same read-out and setting: the same measure for `CNc1cnn(-c2cccc(C(F)(F)F)c2)c(=O)c1Cl`: “inactive”.

The term AC50 denotes the concentration giving half of the maximal activity seen.

The values above are taken from PubChem BioAssay (EPA / NIEHS).
